# Measurements taken from PubChem BioAssay (Tox21).
# “And” between values parts separate entries of the source, which are not always exact repeats. Equal values may be shown once. Records with an inconclusive call do not appear. Where a call stands in place of a potency, no number is given. The source made the active and inactive calls. Unless noted, the call rests on the fitted dose curve; in most records, active means well fitted curve in the direction sought with a large enough effect in the repeat runs; inconclusive means weak or mixed curves; inactive means no such curve, though single readings can be large; an effect the other way counts as inactive or inconclusive.
# How the values were obtained:
# [1] = qHTS assay to identify small molecule antagonists of the glucocorticoid receptor (GR) signaling pathway - cell viability counter screen (AID 720693); further: nearly all actives have a fitted effect of over 55% in size
# [2] = qHTS assay for identifying genotoxic compounds that show differential cytotoxicity against isogenic chicken DT40 cell lines with known DNA damage response pathways - wild type cell line (AID 743012); further: nearly all actives have a fitted effect of over 60% in size; further: potency means the concentration at half of the fitted maximal effect
# In short: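 300 wt DT40 cells/well; cpd (DMSO) pintool-transferred after ~0.5 h at 37 C/5% CO2; 40 h incubation; CellTiter-Glo added, 30 min RT; luminescence read.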
# [3] = qHTS assay for identifying genotoxic compounds that show differential cytotoxicity against isogenic chicken DT40 cell lines with known DNA damage response pathways - Rev3 mutant cell line (AID 743014); further: nearly all actives have a fitted effect of over 55% in size; further: potency means the concentration at half of the fitted maximal effect
# [4] = qHTS assay for identifying genotoxic compounds that show differential cytotoxicity against isogenic chicken DT40 cell lines with known DNA damage response pathways - Rad54/Ku70 mutant cell line (AID 743015); further: nearly all actives have a fitted effect of over 60% in size; further: potency means the concentration at half of the fitted maximal effect
# [5] = qHTS assay to identify small molecule antagonists of the androgen receptor (AR) signaling pathway - cell viability counter screen (AID 743033; further: nearly all actives have a fitted effect of over 45% in size; further: potency means the concentration at half of the fitted maximal effect)
# [6] = target: Androgen receptor (Homo sapiens) (UniProt P10275); experiment: qHTS assay to identify small molecule antagonists of the androgen receptor (AR) signaling pathway (AID 743035; active means well fitted inhibition curve with a large enough effect in the signal ratio in the repeat runs, not every such curve was filed as active; the % refers to the signal ratio; further: potency means the concentration at half of the fitted maximal effect)
# Androgen receptor (Homo sapiens), sequence (P10275 whole entry, looked up): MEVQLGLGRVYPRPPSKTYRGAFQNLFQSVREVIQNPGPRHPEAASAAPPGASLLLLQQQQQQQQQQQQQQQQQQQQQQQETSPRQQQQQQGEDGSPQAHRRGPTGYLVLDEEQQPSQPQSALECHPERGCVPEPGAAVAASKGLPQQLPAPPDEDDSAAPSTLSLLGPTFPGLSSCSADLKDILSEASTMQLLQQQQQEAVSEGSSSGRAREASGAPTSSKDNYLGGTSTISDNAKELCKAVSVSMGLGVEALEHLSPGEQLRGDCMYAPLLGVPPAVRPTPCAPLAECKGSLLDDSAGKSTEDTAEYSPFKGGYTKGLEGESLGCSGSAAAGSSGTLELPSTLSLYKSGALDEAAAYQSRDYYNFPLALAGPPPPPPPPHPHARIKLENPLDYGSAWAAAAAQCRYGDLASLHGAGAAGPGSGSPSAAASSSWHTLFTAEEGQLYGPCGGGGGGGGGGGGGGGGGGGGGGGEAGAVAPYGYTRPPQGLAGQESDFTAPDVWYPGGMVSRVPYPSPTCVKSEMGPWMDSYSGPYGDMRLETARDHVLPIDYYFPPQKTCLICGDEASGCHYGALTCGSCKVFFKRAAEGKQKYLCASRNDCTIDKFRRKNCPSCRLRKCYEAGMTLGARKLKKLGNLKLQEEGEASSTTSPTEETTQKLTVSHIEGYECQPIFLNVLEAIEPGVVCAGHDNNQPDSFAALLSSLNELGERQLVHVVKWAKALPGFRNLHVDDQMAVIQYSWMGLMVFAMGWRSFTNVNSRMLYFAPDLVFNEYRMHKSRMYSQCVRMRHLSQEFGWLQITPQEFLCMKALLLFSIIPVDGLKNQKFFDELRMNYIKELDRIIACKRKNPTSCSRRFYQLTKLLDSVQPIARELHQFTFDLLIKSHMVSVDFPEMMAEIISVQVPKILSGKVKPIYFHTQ
# In short: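 In this cell-based reporter screen, compounds were tested in concentration series against R1881-activated HEK293 cells expressing beta-lactamase under UAS control; after 16 h at 37C, FRET substrate was added and fluorescence read 2 h later.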
# [7] = target: Androgen receptor (Homo sapiens) (UniProt P10275); experiment: qHTS assay to identify small molecule agonists of the androgen receptor (AR) signaling pathway (AID 743036; active means well fitted activation curve with a large enough effect in the signal ratio in the repeat runs, with a control signal flat, not every such curve was filed as active; the % refers to the signal ratio)
# In short: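 Cell-based FRET reporter assay: HEK293 line with a UAS-beta-lactamase construct, compounds added in DMSO, 16 h exposure at 37C, then 2 h substrate step at room temperature and fluorescence intensity read.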
# [8] = target: Androgen receptor (Homo sapiens) (UniProt P10275); experiment: qHTS assay to identify small molecule agonists of the androgen receptor (AR) signaling pathway using the MDA cell line (AID 743040; further: nearly all actives have a fitted effect of over 20% in size)
# In short: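 Luciferase agonist assay: 16 h compound exposure at 37C without CO2 in MDA-kb2 AR-luc cells, whose MMTV promoter responds to both AR and GR. Luminescence measured after 30 min room-temperature incubation with ONE-Glo.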
# [9] = qHTS assay to identify small molecule antagonists of the androgen receptor (AR) signaling pathway using the MDA cell line - cell viability counter screen (AID 743041; further: nearly all actives have a fitted effect of over 45% in size; further: potency means the concentration at half of the fitted maximal effect)
# In short: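 Viability read by CellTiter-Fluor fluorescence in the same wells as the antagonist screen, added after 15.5 h of a 16 h, 37C exposure. Human breast carcinoma MDA-kb2 AR-luc cells, compounds co-dosed with agonist R1881.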
# [10] = target: Androgen receptor (Homo sapiens) (UniProt P10275); experiment: qHTS assay to identify small molecule antagonists of the androgen receptor (AR) signaling pathway using the MDA cell line (AID 743042; further: nearly all actives have a fitted effect of over 55% in size; further: potency means the concentration at half of the fitted maximal effect)
# In short: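 Antagonist mode: compounds plus R1881 agonist added to MDA-kb2 AR-luc cells, incubated 16 h at 37C. Luciferase reporter luminescence quantified, with multiplexed CellTiter-Fluor readout for cell viability.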
SMILES,Potency [1],Potency [2],Potency [3],Potency [4],Potency [5],Potency [6],Potency [7],Potency [8],Potency [9],Potency [10]
O=C(O)c1ccc(CO)o1,inactive,inactive,inactive,inactive,inactive,,,,,
CC1=CC(O)CC(C)(C)C1 (centres undefined),inactive,inactive,inactive,inactive,inactive,,,,,
CC(=O)Nc1ccccc1C,inactive,inactive,inactive,inactive,inactive,,,,,
CC(C)(C)CC(C)(C)c1ccc(OCCO)cc1,inactive,3.76 µM (active) and 13.6 µM (active),6.68 µM (active) and 7.65 µM (active),5.96 µM (active) and 9.63 µM (active),21.8 µM (active),15.1 µM (active) and 12.2 µM (active),inactive,inactive,27.8 µM (active) and 48.3 µM (active),11.9 µM (active) and 9.63 µM (active)
CCc1c2c(nc3ccc(OC(=O)N4CCC(N5CCCCC5)CC4)cc13)-c1cc3c(c(=O)n1C2)COC(=O)[C@]3(O)CC,inactive,5.96 µM (active),5.96 µM (active),4.22 µM (active),,,,,,
O=C1OCCN1/N=C/c1ccc([N+](=O)[O-])o1,inactive,,,,,,,,,
CC(CCc1ccc2c(c1)OCO2)NN (centres undefined),inactive,inactive,inactive,inactive,inactive,,,,,
CCCCC(=O)O[C@]1(C(=O)CO)[C@@H](C)C[C@H]2[C@@H]3CCC4=CC(=O)C=C[C@]4(C)[C@@]3(F)[C@@H](O)C[C@@]21C,inactive,43.3 µM (active),24.3 µM (active),24.3 µM (active),,,,,,
COc1cc2ncnc(Nc3ccc(F)c(Cl)c3)c2cc1OCCCN1CCOCC1,inactive,26.6 µM (active),26.6 µM (active),21.1 µM (active),inactive,,inactive,inactive,inactive,
CO[Si](C)(OC)OC,inactive,inactive,inactive,inactive,inactive,,,,inactive,
CC(C)OCC1CO1 (centres undefined),inactive,inactive,inactive,inactive,inactive,,,,inactive,
CCCCCCCCCCCCCCC[C@H](O)[C@@H](N)CO,inactive,inactive,inactive,inactive,inactive,inactive,,inactive,inactive,inactive
CC1=NN(c2ccc(C(=O)O)cc2)C(=O)C1,inactive,inactive,inactive,inactive,inactive,,,inactive,inactive,inactive
C=CC(C)(O)CCCC(C)CCCC(C)CCCC(C)C (centres undefined),inactive,inactive,inactive,inactive,inactive,,,,inactive,
CN1C(=O)CC(C)(c2ccccc2)C1=O (centres undefined),inactive,inactive,inactive,inactive,inactive,,,,inactive,
CC1CC(=O)NN=C1c1ccc(NCC(C)(C)NCC(O)COc2cc(Cl)ccc2C#N)cc1 (centres undefined),inactive,0.668 µM (active),0.376 µM (active),0.668 µM (active),inactive,,,,inactive,
COCC(O)CO (centres undefined),inactive,inactive,inactive,inactive,inactive,,,,inactive,
CC#N,inactive,inactive,inactive,inactive,inactive,,,,inactive,
CC(N)CN (centres undefined),inactive,inactive,inactive,inactive,inactive,,,,inactive,
CCOC(=O)OCC,inactive,inactive,inactive,inactive,inactive,,,,inactive,
CC(Cl)C(Cl)Cl (centres undefined),inactive,inactive,inactive,inactive,inactive,,,,inactive,
O=C(O)c1cccc(O)c1,inactive,inactive,inactive,inactive,inactive,,,,inactive,
Cc1cc(S(=O)(=O)O)ccc1N=Nc1c(O)ccc2ccccc12,inactive,inactive,61.1 µM (active),inactive,inactive,,,,30.6 µM (active),
CNCCCC1c2ccccc2C=Cc2ccccc21,inactive,4.52 µM (active),12.7 µM (active),11.4 µM (active),inactive,,,,inactive,
COc1cc2c(N3CCN(C(=O)Nc4ccc(OC(C)C)cc4)CC3)ncnc2cc1OCCCN1CCCCC1,inactive,6.68 µM (active),7.5 µM (active),5.96 µM (active),6.01 µM (active),inactive,,inactive,33.5 µM (active),inactive
CCc1nn(CCCN2CCN(c3cccc(Cl)c3)CC2)c(=O)n1CCOc1ccccc1,inactive,4.22 µM (active) and 11.9 µM (active),7.5 µM (active),5.96 µM (active) and 13.3 µM (active),10.7 µM (active),,,,22.1 µM (active),
Nc1ccc(S(=O)(=O)O)c(N)c1,inactive,inactive,inactive,inactive,inactive,,,,inactive,
CCCCN(CCCC)CCCOC(=O)c1ccc(N)cc1,inactive,4.52 µM (active),2.27 µM (active),4.52 µM (active),inactive,,,,inactive,
